# Results as given in PubChem BioAssay.
# “And” between values parts separate entries of the source, which are not always exact repeats. Equal entries are not always repeated. The source made the active and inactive calls.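 How the source made its calls: active means compounds whose cell count with miR-34 switched on is under 0.7 times the count with it off; inactive means the rest.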
# Assay: viability loss with induced miR-34 in A549 – imaging, A549 dox-inducible miR-34, nuclei and caspase counts, primary screen (AID 1347080); further: test concentration not given here
# Settings: A549 miR-34 inducible, Hoechst nuclei count, 48 h
# [1] = stronger effect = lower value, cell number ratio, induced over uninduced
# [2] = measured here: relative caspase fold change +Dox/-Dox
# [3] = measured here: total cells with miR-34 induction, stronger effect = lower value
# [4] = measured here: total cells without miR-34 induction
Structure (SMILES),fold change [1],fold change [2],cell count [3],cell count [4]
CCCCCCCC/C=C\CCCCCCCC(=O)NCC(=O)O,1.05 (inactive),0.739,6150,5840
CCCCC/C=C\C/C=C\C/C=C\CCCC/C=C\CCC(=O)O,0.938 (inactive),0.754,5780,6170
O=P(O)(O)OC1[C@H](OP(=O)(O)O)[C@H](O)C(O)[C@H](O)[C@H]1OP(=O)(O)O (some centres undefined),0.94 (inactive),1.1,5720,6080
O=C1C[C@@H]2[C@@H](/C=C/[C@@H](O)COc3cccc(C(F)(F)F)c3)[C@H](O)C[C@@H]2O1,0.96 (inactive),1.35,5650,5880
O=C(O)CCC/C=C\C[C@@H]1[C@@H](/C=C/C(=O)COc2cccc(C(F)(F)F)c2)[C@H](O)C[C@@H]1O,0.949 (inactive),0.381,6020,6340
CCCCC[C@H](O)/C=C/[C@H]1[C@H](O)CC(=O)[C@@H]1C/C=C\CCCC(=O)NCCO,1.16 (inactive),1.44,6290,5420
CCCCCCCCCCCCCCCC(=O)NC(C)C,1.13 (inactive),0.996,6190,5500
O=C(O)CCC/C=C\C[C@@H]1[C@@H](/C=C/[C@@H](O)CCc2cccc(C(F)(F)F)c2)[C@H](O)C[C@@H]1O,1.01 (inactive),1.2,5710,5640
CCCCC[C@H](O)/C=C/[C@H]1C=CC(=O)[C@H]1C/C=C\CCCC(=O)O,1.06 (inactive),1.6,6170,5800
CC(C)[C@H](O)C(=O)O,0.982 (inactive),1.05,5470,5570
CCCCCC#CCC#CCCCCCCCC(=O)O,0.999 (inactive),0.839,6260,6270
Cc1c(C(=O)c2ccccc2)c(N)c(-c2ccccc2)n1Cc1ccc(Cl)cc1,0.936 (inactive),1.39,5890,6290
O=C(CCCCCc1ccccc1)c1nc2ncccc2o1,1.06 (inactive),0.866,5480,5190
CCCCC[C@H](O)/C=C/[C@H]1CCC(=O)[C@@H]1C/C=C\CCCC(=O)O,0.932 (inactive),1.35,6060,6510
CCc1c(OCCCCCC(C)(C)c2nn[nH]n2)cc(O)cc1C(C)=O,1.03 (inactive),0.73,6030,5840
O=C(NCc1ccc(Cl)c(Cl)c1)O[C@H]1CCc2ccccc21,1.02 (inactive),1.19,5770,5680
O=C(O)CCCCCC[C@H]1C(=O)C[C@@H](O)[C@@H]1/C=C/[C@@H](O)Cc1ccccc1,1.03 (inactive),1.38,5710,5540
CCCCC/C=C\C/C=C\C/C=C\C/C=C\CCCC(=O)S[C@H](COCCCCCCCCCCCCCCCC)COP(=O)([O-])OCC[N+](C)(C)C,1.09 (inactive),0.9,5810,5360
CCCCCC(=O)/C=C/C=O,1.01 (inactive),1.61,5770,5720
CCCCCC/C=C\CCCC(=O)CC(=O)N[C@H]1CCOC1=O,1.06 (inactive),1.36,6290,5940
O=C(O)CCC/C=C\C[C@@H]1C(=O)C[C@@H](O)[C@@H]1/C=C/[C@@H](O)CCc1ccccc1,0.867 (inactive),0.324,5200,6000
CCCCC(C)(O)C/C=C/[C@H]1[C@H](O)CC(=O)[C@H]1CCCCCCC(=O)OC (some centres undefined),1.02 (inactive),1.88,5420,5290

Structure (SMILES),fold change [1],fold change [2],cell count [3],cell count [4]
C#CCCCCCCCCCNC(=O)Oc1cccc(-c2cccc(C(N)=O)c2)c1,0.97 (inactive),1.13,5690,5860
CCCCC[C@@H](O)/C=C/[C@H]1C(=O)C[C@H](O)[C@@H]1C/C=C\CCCC(=O)O,0.996 (inactive),1.65,6010,6040
CN(C)CCCCCCOc1ccc(-n2ccnc2)cc1,1.01 (inactive),0.915 and 0.806,5270 and 6380,5240 and 6330
C/C(O)=C1\C(=O)[C@@H]2[C@H]3c4c[nH]c5cccc(c45)C[C@H]3C(C)(C)N2C1=O,1.02 (inactive),0.893,2150,2100
C1CCC(NC(=NC2C3CC4CC(C3)CC2C4)N2CCOCC2)CC1 (centres undefined),1.04 (inactive),1.05,5720,5520
CCCCCCC(=O)SC[C@H](COP(=O)([O-])OCC[N+](C)(C)C)SC(=O)CCCCCC,0.918 (inactive),0.72,5570,6070
CCCCC(C)(C)[C@H](O)/C=C/[C@@H]1[C@@H](C/C=C\CCCC(=O)O)[C@H](O)C[C@H]1O,0.901 (inactive),1.73,5660,6290
CCCCC[C@H](O)/C=C/[C@@H]1[C@H]2C[C@H](CCCCC(=O)O)O[C@H]2C[C@H]1O,0.999 (inactive),1.41,6310,6310
COC(=O)C1=CC[C@@]23CC[C@@H]([C@@](C)(/C=C/C=C(\C)C(=O)O)OC2=O)[C@@]3(OC(C)=O)CC1,1.15 (inactive),0.682,2140,1860
CCCCCCCC/C=C\CCCCCCCC(=O)C(F)(F)F,0.972 (inactive),0.952,6200,6380
O=C(O)CCC/C=C\C[C@@H]1[C@@H](/C=C/[C@@H](O)Cc2ccccc2)[C@H](O)C[C@@H]1O,0.969 (inactive),1.42,6070,6260
COc1ccc2cc(CC(=O)O)ccc2c1,0.964 (inactive),1.2,5630,5840
CCCCC[C@H](O)/C=C/[C@H]1C(=O)C[C@H](O)[C@@H]1C/C=C/CCCC(=O)O,0.96 (inactive),1.11,5890,6130
CC(=O)OCOC(c1ccc2ccccc2c1)P(=O)(OCOC(C)=O)OCOC(C)=O (centres undefined),1.11 (inactive),0.941,3180,2860
CCCCC/C=C\C/C=C\CCCCCCCC(=O)OCC(COC(=O)CCCCCCCCCCCCCCC)OC(=O)CCCCCCC/C=C\CCCCCCCC (centres undefined),1.03 (inactive),0.903,5950,5790
CCCCC[C@](C)(O)/C=C/[C@H]1[C@H](O)CC(=O)[C@@H]1C/C=C\CCCC(=O)O,0.915 (inactive),1.22,5410,5910
CC(=O)O[C@@]12CO[C@@H]1C[C@H](O)[C@@]1(C)C(=O)[C@H](OC(=O)O)C3=C(C)[C@@H](OC(=O)[C@H](O)[C@@H](NC(=O)c4ccccc4)c4ccccc4)C[C@@](O)([C@@H](OC(=O)c4ccccc4)C12)C3(C)C (some centres undefined),1.13 (inactive),0.603,1340,1180
CCCCC[C@H](O)/C=C/[C@@H]1[C@H](CCCCCCC(=O)O)[C@H](O)C[C@H]1O,0.963 (inactive),1.17,6030,6260
FC(F)(F)c1ccc(/C=C/c2cc(Cl)cc(Cl)c2)cc1,1.01 (inactive),0.839,5620,5570
Nc1nc2c([nH]c(=O)n2[C@H]2C[C@H](O)[C@@H](CO)O2)c(=O)[nH]1,0.857 (inactive),1.18,4960,5800
CC(C)=CCC/C(C)=C/CC/C(C)=C/CC[C@]1(C)CCc2cc(O)c(C)c(C)c2O1,0.98 (inactive),0.749,5370,5480
CCCCC/C=C\C/C=C\CC/C=C\CCCC(=O)OC,0.951 (inactive),0.414,6030,6340

Structure (SMILES),fold change [1],fold change [2],cell count [3],cell count [4]
CCCCC/C=C\C/C=C\C/C=C\CCCCCCC(=O)OCC,1.05 (inactive),0.794,6480,6160
CCC(C)[C@H]1O[C@]2(C=C[C@@H]1C)C[C@@H]1C[C@@H](C/C=C(\C)[C@@H](OC3C[C@H](OC)C(O[C@H]4C[C@H](OC)[C@@H](NC(C)=O)[C@H](C)O4)[C@H](C)O3)[C@@H](C)/C=C/C=C3\CO[C@@H]4[C@H](O)C(C)=C[C@@H](C(=O)O1)[C@]34O)O2 (some centres undefined),1.03 (inactive),0.79,4370,4250
CCCCC[C@H](O)/C=C/[C@H]1C2COC(C2)[C@@H]1C/C=C\CCCC(=O)O (some centres undefined),0.904 (inactive),0.954,5380,5950
CCCCC[C@H](O)/C=C/[C@@H]1[C@@H](C/C=C\CCCC(=O)OC)[C@@H](O)C[C@H]1O,0.963 (inactive),1.19,5860,6080
CCCCCC(=O)CC[C@H]1C(=O)C=C[C@@H]1C/C=C\CCCC(=O)O,0.989 (inactive),0.66,5270,5330
CC(C)ON(CC(=O)NO)S(=O)(=O)c1ccc(-c2ccccc2)cc1,0.989 (inactive),1.73,6160,6240
CCCCC[C@H](O)/C=C/[C@@H]1[C@@H](C/C=C\CCCCCC(=O)O)[C@@H](O)C[C@H]1O,0.876 (inactive),0.899,5260,6000
COc1cc2c3cc1Oc1c(OC)c(OC)cc4c1[C@@H](Cc1ccc(OC(=O)c5ccc([N+](=O)[O-])cc5)c(c1)Oc1ccc(cc1)C[C@@H]3N(C)CC2)N(C)CC4,1.06 (inactive),0.897,2050,1940
CCCCCCCCCCCC1N[C@H](C(=O)O)CS1 (some centres undefined),0.939 (inactive),1.06,5330,5670
CCCCCC(=O)/C=C/[C@@H]1[C@H](C/C=C\CCCC(=O)O)[C@H](O)C[C@H]1O,0.99 (inactive),3.22,5630,5690
Cc1nc(COP(=O)(O)O)cc(CN(CCN(CC(=O)O)Cc2cc(COP(=O)(O)O)nc(C)c2O)CC(=O)O)c1O.[Mn],1.02 (inactive),0.746,9240,9050
CCCCCCCCCCCCCCCCOC[C@H](COP(=O)([O-])OCC[N+](C)(C)C)OC(=O)CCCCCCCC(=O)O,0.862 (inactive),0.772,4600,5340
CCCCCCCCCCCCCCCC(=O)N[C@H]1CCOC1=O,0.999 (inactive),1.15,5590,5590
CCCCCC(=O)CC[C@@H]1[C@@H](C/C=C\CCCC(=O)OC(C)C)[C@@H](O)C[C@H]1O,0.977 (inactive),1.56,6190,6330
COC(=O)CCCCCC[C@@H]1[C@@H](CC[C@@H](O)CSc2ccccc2F)[C@H](O)C[C@@H]1O,0.962 (inactive),2.89,5920,6150
CCCC[C@H](CCC(=O)O)NC(=O)CCCCCCc1ccccc1,0.993 (inactive),1.71,6520,6570
CC(C)[C@H](O)CC[C@@H](C)[C@H]1CC[C@H]2[C@@H]3CC=C4C[C@@H](O)CC[C@]4(C)[C@H]3CC[C@]12C,0.898 (inactive),0.825,5260,5860
O=C(O)CCC/C=C\C[C@@H]1C(=O)C[C@@H](O)[C@@H]1/C=C/[C@@H](O)CC1CCCCC1,1.22 (inactive),0.461,7070,5800
CCCCC1C(=O)CC[C@H]2[C@@H]1CC(=O)[C@@H]2C/C=C\CCCC(=O)O (some centres undefined),1.07 (inactive),1.48,5940,5580
c1ccc(C(OC2CCN(CCCc3nn[nH]n3)CC2)c2ccccc2)cc1,0.935 (inactive),1.12,5840,6240
COc1ccc(C2=N[C@@H](c3ccc(Cl)cc3)[C@@H](c3ccc(Cl)cc3)N2C(=O)N2CCNC(=O)C2)c(OC(C)C)c1,1.1 (inactive),0.974,4290,3920
CCCCC[C@H](O)/C=C/[C@H]1OC(O)C[C@H](O)[C@@H]1CCCCCCC(=O)O (some centres undefined),1.03 (inactive),1.26,5640,5470
